The source made the active and inactive calls.
Test: FRG1 expression reporter modulators in myotubes – cell-based, C2C12 myotubes, firefly/Renilla luciferase, luminescence, FRG1 inhibition for FSHD, primary screen (AID 1084)
Conditions: FRG1 promoter luciferase, higher = more signal, called active from +8 up or from −8 down

z-score, inactive:
C=C(/C(=C/C[C@@H](OC(C)=O)c1cccc(OCCO)c1)c1cc(C(=O)OC)ccc1OC)C(C)C 0.608
CCOC(=O)C[C@H]1[C@H](OC(=O)c2cc3ccccc3oc2=O)[C@@H](NC(=O)c2ccc(-c3ccccc3)cc2)c2cc(OCCCO)ccc2N1C(=O)c1ccc2ccccc2n1 -0.185
CC[C@H]1C2=C3C(CC[C@H]4C(OCc5ccc(F)cc5C(F)(F)F)OC[C@](C)([C@@H]34)N(C(=O)OC(C)(C)C)C2)C(COC)C1COC (stereo not given in full) 1.18
C=CCOC(=O)[C@H]1[C@@H]2C(=O)O[C@@H](c3ccccc3)[C@@H](c3ccccc3)N2[C@@H](c2ccc(OCCOC(=O)[C@H]3C[C@H]4C(=O)N[C@@H](CCCCNC(C)=O)C(=O)N4[C@H]3c3ccc(O)cc3)cc2)[C@]12C(=O)Nc1ccccc12 -1.15
[N-]=[N+]=Nc1ccccc1[C@@H]1OC(c2ccc(OCCCO)cc2)=N[C@]1(Cc1ccccc1)C(=O)NCC(O)CO (stereo not given in full) -0.992
COc1ccc(C(O)C2C=CC3C(=O)N(c4ccccc4)C(=O)C3N2Nc2ccc([N+](=O)[O-])cc2)cc1 (stereo not given) -1
O=C1OCC=C[C@H]2OC34C=CCN(Cn5nnc6ccccc65)C(=O)[C@H]3N(CCCO)C(=O)[C@@H]4[C@@H]12 (stereo not given in full) 0.67
CCC[C@@H]1C[C@@]1(CCC)[C@@H](NC(=O)OCc1ccccc1)c1ccc(-c2ccccc2)cc1 -1.93
CC(C)(C)OC(=O)CC[C@@]1(C(=O)NCc2ccccc2)N=C(c2ccc(OCCCO)cc2)O[C@@H]1c1ccccc1N=[N+]=[N-] 1.16
COCCCNC(=O)[C@]1(CCS(=O)(=O)c2ccccc2)N=C(c2ccc(OCCCO)cc2)O[C@@H]1c1ccccc1CN=[N+]=[N-] 0.174
C=C(COC)/C(=C/C[C@H](OC(=O)c1ccncc1)c1ccccc1OCCO)c1cnc2ccccc2c1 1.01
O=C(NCC(F)(F)F)[C@@H]1c2ccccc2C(=O)N(Cc2cc(F)cc(C(F)(F)F)c2)[C@H]1c1ccc(CO)cc1 -0.0411
Cc1ccccc1C(O)C1C=CC2C(=O)N(C)C(=O)C2N1N(c1ccccc1)c1ccccc1 (stereo not given) -0.0079
COCCOC(=O)N1C(=O)[C@@]2(c3cc(C#CC4=CCCCC4)ccc31)[C@H](C(N)=O)[C@H]1C(=O)O[C@H](c3ccccc3)[C@H](c3ccccc3)N1[C@@H]2c1ccccc1OCCO -0.343
C[N+](C)(C)CCCCCCNC(=O)[C@H]1C[C@H]2C(=O)NCC(=O)N2[C@H]1c1ccc(O)cc1 4.03
O=C1OCC=C[C@H]2OC34C=CCN(Cc5ccccc5)C(=O)[C@H]3N(CCCCCCO)C(=O)[C@@H]4[C@@H]12 (stereo not given in full) -0.843
COc1ccc(-c2nc(-c3ccccc3)c3c(c2C)CO[Si]3(C(C)C)C(C)C)cn1 0.702
COCCOC(=O)N1C(=O)[C@@]2(c3cc(C#CC4(O)CCCCCC4)ccc31)[C@H](c1ccc(O)cc1)N1[C@H](c3ccccc3)[C@H](c3ccccc3)OC(=O)[C@H]1[C@@H]2C(=O)NC[C@H](O)c1ccccc1 0.69
[N-]=[N+]=NCc1ccccc1C[C@@]1(C(=O)NCc2ccccc2)N=C(c2ccc(OCCCO)cc2)O[C@@H]1c1ccccc1N=[N+]=[N-] -1.81
[N-]=[N+]=NCc1ccccc1C[C@@]1(C(=O)N2CCOCC2)N=C(c2ccc(OCCCO)cc2)O[C@@H]1c1ccccc1 -4.48
COc1ccc(NC(=O)O[C@H]2[C@H](OC(=O)Nc3ccccc3)[C@H](OC(=O)Nc3ccccc3)[C@@H](OC)O[C@@H]2CO)cc1 -0.742
COCCOC(=O)N1C(=O)[C@@]2(c3ccccc31)[C@H](C(=O)N1CCN(c3ncccn3)CC1)[C@H]1C(=O)O[C@H](c3ccccc3)[C@H](c3ccccc3)N1[C@@H]2c1ccc(O)cc1 -0.79
CCCCO[C@H]1C[C@H]2C(I)=C[C@@H]1C(=O)[C@]21CO1 1.43
COc1ccc(CN(C2=CC[C@@]3(C(N)=O)C(=O)C(Cl)=C(Cl)C(=O)[C@@]3(C#N)C2)S(=O)(=O)c2ccc(Br)cc2)cc1 -0.991
CCCCN1CC=CC23O[C@@H]4/C=C\CCC(C)OC(=O)C4[C@H]2C(=O)N(C(CO)C(C)C)[C@@H]3C1=O (stereo not given in full) -0.095
